Measured values taken from ChEMBL document CHEMBL1961873, “Compounds: GSK PKIS; Assays: Nanosyn kinase panel” (2012).

Legend:
[1] = target: Ribosomal protein S6 kinase alpha-6 (Homo sapiens) (UniProt Q9UK32); settings: at 1 µM;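 further: each value is a mean inhibition of RSK4 from a GSK PKIS panel screen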
[2] = target: T1, Serine/threonine-protein kinase Sgk1 (Homo sapiens) (UniProt O00141); settings: at 0.1 µM
T1 sequence (whole entry): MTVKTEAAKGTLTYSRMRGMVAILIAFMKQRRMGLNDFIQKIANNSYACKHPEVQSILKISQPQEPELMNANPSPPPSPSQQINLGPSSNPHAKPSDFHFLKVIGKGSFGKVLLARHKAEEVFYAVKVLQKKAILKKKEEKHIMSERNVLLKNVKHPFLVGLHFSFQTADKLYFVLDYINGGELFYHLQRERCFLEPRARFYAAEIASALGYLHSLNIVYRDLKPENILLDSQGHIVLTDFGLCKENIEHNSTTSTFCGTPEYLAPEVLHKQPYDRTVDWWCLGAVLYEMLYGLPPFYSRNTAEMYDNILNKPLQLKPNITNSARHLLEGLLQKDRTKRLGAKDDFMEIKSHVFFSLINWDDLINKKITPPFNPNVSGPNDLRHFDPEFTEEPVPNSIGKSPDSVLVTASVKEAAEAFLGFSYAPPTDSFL

[3] = target: T1, Serine/threonine-protein kinase Sgk1 (Homo sapiens); settings: at 1 µM
[4] = target: T2, Serine/threonine-protein kinase Sgk2 (Homo sapiens) (UniProt Q9HBY8); settings: at 0.1 µM
T2 sequence (whole entry): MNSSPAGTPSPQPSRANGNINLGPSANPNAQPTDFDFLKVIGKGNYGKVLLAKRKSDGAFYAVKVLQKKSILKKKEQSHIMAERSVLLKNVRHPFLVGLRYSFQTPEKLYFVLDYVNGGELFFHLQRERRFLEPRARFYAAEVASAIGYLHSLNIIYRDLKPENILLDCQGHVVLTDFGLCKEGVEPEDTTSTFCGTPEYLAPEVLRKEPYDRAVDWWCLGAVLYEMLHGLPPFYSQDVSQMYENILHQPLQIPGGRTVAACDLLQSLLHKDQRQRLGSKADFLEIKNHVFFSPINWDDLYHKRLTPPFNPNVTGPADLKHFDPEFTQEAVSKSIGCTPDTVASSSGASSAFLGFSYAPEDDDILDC

[5] = target: T2, Serine/threonine-protein kinase Sgk2 (Homo sapiens); settings: at 1 µM
[6] = target: T3, Serine/threonine-protein kinase Sgk3 (Homo sapiens) (UniProt Q96BR1); settings: at 0.1 µM
T3 sequence (whole entry): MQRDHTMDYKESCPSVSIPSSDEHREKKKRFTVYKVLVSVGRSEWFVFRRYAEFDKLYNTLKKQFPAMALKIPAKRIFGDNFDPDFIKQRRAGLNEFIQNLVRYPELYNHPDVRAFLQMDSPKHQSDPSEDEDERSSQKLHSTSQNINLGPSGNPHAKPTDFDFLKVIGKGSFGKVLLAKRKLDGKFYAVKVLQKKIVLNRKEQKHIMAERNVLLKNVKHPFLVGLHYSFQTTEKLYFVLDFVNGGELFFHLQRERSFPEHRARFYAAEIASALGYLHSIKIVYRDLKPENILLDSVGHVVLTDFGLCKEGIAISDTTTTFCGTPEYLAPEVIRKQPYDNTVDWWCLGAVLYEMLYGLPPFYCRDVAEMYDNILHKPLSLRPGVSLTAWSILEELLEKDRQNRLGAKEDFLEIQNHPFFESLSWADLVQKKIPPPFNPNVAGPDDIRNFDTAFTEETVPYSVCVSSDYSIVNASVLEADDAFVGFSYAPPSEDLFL

[7] = target: T3, Serine/threonine-protein kinase Sgk3 (Homo sapiens); settings: at 1 µM
[8] = target: 5'-AMP-activated protein kinase catalytic subunit alpha-1 (Homo sapiens) (UniProt Q13131); settings: at 0.1 µM
Sequence of 5'-AMP-activated protein kinase catalytic subunit alpha-1 (Homo sapiens) (Q13131 whole entry, looked up): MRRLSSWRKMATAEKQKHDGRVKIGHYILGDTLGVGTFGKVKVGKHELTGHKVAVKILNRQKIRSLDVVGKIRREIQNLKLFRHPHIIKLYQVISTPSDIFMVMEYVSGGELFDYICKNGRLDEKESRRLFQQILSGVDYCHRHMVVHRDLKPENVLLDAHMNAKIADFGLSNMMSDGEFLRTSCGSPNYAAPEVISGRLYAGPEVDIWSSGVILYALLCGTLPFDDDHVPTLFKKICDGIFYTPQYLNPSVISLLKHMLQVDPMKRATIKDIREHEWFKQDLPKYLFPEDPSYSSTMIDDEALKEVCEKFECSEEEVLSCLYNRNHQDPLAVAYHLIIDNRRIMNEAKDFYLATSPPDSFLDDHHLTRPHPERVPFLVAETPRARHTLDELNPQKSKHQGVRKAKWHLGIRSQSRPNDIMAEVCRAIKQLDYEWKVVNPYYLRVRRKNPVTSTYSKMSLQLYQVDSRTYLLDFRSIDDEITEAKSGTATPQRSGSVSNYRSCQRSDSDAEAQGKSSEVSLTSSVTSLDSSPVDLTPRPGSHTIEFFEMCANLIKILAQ

[9] = target: 5'-AMP-activated protein kinase catalytic subunit alpha-1 (Homo sapiens) (UniProt Q13131); settings: at 1 µM
[10] = target: 5'-AMP-activated protein kinase catalytic subunit alpha-2 (Homo sapiens) (UniProt P54646); settings: at 0.1 µM
Sequence of 5'-AMP-activated protein kinase catalytic subunit alpha-2 (Homo sapiens) (P54646 whole entry, looked up): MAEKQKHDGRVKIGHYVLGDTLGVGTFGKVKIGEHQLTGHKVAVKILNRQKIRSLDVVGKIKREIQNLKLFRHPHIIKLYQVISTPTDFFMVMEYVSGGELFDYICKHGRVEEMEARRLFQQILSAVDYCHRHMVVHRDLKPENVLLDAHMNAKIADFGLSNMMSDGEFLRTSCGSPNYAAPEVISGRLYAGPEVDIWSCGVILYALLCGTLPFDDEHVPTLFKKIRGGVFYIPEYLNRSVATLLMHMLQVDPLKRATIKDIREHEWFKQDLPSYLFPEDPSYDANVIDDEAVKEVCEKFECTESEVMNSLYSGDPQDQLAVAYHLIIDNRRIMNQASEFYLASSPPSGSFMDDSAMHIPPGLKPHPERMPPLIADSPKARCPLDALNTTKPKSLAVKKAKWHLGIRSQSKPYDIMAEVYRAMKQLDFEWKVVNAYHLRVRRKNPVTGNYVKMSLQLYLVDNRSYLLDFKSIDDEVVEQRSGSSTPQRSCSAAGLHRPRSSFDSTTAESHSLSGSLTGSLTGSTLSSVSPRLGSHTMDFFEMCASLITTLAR

[11] = target: 5'-AMP-activated protein kinase catalytic subunit alpha-2 (Homo sapiens) (UniProt P54646); settings: at 1 µM
[12] = target: T4, NUAK family SNF1-like kinase 1 (Homo sapiens) (UniProt O60285); settings: at 0.1 µM
T4 sequence (whole entry): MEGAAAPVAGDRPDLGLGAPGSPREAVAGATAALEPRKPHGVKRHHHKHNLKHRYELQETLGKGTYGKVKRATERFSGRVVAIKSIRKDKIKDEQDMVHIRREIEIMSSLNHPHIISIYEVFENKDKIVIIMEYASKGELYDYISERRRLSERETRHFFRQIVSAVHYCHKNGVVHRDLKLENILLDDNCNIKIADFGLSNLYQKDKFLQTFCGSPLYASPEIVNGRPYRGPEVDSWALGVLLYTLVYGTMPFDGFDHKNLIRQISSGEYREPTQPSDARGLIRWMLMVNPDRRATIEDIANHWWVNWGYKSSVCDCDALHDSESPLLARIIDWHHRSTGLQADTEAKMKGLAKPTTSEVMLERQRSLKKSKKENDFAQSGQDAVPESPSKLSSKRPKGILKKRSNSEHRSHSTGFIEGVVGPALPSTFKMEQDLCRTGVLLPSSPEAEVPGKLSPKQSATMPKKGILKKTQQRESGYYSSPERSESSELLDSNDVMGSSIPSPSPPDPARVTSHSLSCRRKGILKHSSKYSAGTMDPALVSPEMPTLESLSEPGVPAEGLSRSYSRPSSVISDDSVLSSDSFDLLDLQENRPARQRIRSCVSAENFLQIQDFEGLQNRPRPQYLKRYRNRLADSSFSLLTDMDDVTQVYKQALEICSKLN

[13] = target: T4, NUAK family SNF1-like kinase 1 (Homo sapiens); settings: at 1 µM
[14] = target: T5, Serine/threonine-protein kinase BRSK1 (Homo sapiens) (UniProt Q8TDC3); settings: at 0.1 µM
T5 sequence (whole entry): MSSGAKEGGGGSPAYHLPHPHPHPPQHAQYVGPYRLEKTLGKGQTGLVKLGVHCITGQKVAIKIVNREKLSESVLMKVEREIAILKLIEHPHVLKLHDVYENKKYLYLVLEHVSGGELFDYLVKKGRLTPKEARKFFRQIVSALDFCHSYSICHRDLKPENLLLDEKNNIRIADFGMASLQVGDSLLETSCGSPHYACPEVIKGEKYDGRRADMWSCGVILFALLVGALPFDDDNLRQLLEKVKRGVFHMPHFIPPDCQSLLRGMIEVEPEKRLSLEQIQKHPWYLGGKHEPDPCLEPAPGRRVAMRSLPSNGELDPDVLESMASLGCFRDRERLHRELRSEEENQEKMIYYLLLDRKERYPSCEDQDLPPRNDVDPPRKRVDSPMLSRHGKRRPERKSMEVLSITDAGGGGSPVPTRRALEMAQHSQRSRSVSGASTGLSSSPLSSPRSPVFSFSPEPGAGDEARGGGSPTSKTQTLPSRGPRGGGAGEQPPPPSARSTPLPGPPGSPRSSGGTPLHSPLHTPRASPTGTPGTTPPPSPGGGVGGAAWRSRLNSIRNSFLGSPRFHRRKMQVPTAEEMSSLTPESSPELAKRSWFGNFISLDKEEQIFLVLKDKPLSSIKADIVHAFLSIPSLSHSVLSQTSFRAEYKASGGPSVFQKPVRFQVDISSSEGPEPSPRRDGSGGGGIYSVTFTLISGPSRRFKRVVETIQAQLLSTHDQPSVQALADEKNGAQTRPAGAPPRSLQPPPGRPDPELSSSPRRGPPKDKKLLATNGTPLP

[15] = target: T5, Serine/threonine-protein kinase BRSK1 (Homo sapiens); settings: at 1 µM
[16] = target: T6, Serine/threonine-protein kinase BRSK2 (Homo sapiens) (UniProt Q8IWQ3); settings: at 0.1 µM
T6 sequence (whole entry): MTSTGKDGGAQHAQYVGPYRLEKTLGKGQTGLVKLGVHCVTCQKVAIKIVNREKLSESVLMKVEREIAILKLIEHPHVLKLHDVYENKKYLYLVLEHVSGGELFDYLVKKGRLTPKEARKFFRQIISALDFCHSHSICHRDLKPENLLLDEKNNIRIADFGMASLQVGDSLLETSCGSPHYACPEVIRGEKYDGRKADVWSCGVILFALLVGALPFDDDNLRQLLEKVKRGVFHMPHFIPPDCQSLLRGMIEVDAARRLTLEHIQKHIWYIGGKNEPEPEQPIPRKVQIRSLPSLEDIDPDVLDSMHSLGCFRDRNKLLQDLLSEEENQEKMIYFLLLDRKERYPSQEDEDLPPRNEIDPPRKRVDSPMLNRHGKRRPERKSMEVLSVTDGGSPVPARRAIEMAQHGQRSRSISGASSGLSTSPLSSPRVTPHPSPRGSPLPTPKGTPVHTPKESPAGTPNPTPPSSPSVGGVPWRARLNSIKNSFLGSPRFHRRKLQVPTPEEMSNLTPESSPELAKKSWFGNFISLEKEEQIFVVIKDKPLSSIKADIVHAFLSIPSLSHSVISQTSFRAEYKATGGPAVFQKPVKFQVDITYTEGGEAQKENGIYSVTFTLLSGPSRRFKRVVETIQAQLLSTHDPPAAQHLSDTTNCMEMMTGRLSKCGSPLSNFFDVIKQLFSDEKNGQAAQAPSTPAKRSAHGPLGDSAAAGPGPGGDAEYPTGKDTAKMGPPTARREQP

[17] = target: T6, Serine/threonine-protein kinase BRSK2 (Homo sapiens); settings: at 1 µM
[18] = target: Calcium/calmodulin-dependent protein kinase type 1D (Homo sapiens) (UniProt Q8IU85); settings: at 0.1 µM
Sequence of Calcium/calmodulin-dependent protein kinase type 1D (Homo sapiens) (Q8IU85 whole entry, looked up): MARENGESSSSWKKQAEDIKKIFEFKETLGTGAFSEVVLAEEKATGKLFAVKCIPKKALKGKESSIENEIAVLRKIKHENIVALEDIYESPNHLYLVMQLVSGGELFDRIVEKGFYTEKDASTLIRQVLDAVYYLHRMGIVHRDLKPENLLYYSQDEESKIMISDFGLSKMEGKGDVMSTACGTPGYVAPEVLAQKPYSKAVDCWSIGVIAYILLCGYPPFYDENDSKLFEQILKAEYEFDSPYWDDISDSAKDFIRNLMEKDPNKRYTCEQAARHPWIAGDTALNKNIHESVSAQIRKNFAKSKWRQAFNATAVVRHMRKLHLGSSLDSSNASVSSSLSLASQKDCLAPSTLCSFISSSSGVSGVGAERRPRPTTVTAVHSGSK

[19] = target: Calcium/calmodulin-dependent protein kinase type 1D (Homo sapiens) (UniProt Q8IU85); settings: at 1 µM
[20] = target: Calcium/calmodulin-dependent protein kinase type II subunit alpha (Homo sapiens) (UniProt Q9UQM7); settings: at 0.1 µM;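 further: reported values are averages (mean inhibition of CAMK2A)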
Sequence of Calcium/calmodulin-dependent protein kinase type II subunit alpha (Homo sapiens) (Q9UQM7 whole entry): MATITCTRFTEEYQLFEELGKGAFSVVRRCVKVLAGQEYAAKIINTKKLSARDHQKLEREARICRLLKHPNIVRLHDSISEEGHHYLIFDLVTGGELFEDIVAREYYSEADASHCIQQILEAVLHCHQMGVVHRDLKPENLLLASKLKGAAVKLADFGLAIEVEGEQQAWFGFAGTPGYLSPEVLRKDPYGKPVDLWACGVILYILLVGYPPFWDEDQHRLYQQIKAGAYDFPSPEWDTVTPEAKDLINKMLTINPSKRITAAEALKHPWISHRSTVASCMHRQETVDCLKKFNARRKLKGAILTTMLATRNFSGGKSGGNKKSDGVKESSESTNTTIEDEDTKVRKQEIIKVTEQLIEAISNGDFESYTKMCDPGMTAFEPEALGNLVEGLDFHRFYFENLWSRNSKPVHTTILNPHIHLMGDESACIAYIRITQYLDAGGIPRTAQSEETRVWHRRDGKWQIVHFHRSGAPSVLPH

Sequence of Ribosomal protein S6 kinase alpha-6 (Homo sapiens) (Q9UK32 whole entry): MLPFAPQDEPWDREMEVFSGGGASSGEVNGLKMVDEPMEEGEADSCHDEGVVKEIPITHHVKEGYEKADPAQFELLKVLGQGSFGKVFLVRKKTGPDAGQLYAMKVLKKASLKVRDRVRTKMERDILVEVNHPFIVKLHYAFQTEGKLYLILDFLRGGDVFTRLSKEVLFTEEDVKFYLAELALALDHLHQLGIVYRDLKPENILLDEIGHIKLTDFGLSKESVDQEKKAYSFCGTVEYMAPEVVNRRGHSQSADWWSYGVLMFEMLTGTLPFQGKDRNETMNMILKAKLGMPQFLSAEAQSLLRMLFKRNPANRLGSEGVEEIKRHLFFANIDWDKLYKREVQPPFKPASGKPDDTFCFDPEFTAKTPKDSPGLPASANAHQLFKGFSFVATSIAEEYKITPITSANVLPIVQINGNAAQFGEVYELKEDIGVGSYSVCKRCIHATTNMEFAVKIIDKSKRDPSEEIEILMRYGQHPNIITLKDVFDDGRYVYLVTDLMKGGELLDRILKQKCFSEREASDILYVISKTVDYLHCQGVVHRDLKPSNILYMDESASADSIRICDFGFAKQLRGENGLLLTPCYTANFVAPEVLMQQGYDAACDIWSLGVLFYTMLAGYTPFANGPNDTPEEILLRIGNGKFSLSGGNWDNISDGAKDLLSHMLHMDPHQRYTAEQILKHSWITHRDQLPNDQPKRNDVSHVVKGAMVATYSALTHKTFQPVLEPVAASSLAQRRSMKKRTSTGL

| Compound | inhibition [1] [%] | inhibition [2] [%] | inhibition [3] [%] | inhibition [4] [%] | inhibition [5] [%] | inhibition [6] [%] | inhibition [7] [%] | inhibition [8] [%] | inhibition [9] [%] | inhibition [10] [%] | inhibition [11] [%] | inhibition [12] [%] | inhibition [13] [%] | inhibition [14] [%] | inhibition [15] [%] | inhibition [16] [%] | inhibition [17] [%] | inhibition [18] [%] | inhibition [19] [%] | inhibition [20] [%] |
| --- | --- | --- | --- | --- | --- | --- | --- | --- | --- | --- | --- | --- | --- | --- | --- | --- | --- | --- | --- | --- |
| CN1CCN(CCCNc2nc3ccc(Oc4ccc(NC(=O)Nc5cc(C(F)(F)F)ccc5F)cc4)cc3[nH]2)CC1 | -0.1 | 4.51 | 5.49 | 0.79 | 1.09 | 3.14 | 0.75 | 1.09 | -0.25 | 2.94 | 3.1 | 0.88 | 4.39 | 2.48 | 2.58 | 1.15 | 0.19 | 2.28 | 4.38 | 3.27 |
| NS(=O)(=O)c1ccc(N/N=C2\C(=O)Nc3ccc(C(=O)NCCCn4ccnc4)cc32)cc1 | 13 | 5.02 | 14.6 | 2.07 | 7.54 | 3.25 | 6.44 | 18 | 64.4 | 5.78 | 26.3 | 19.4 | 66.4 | 4.96 | 31.2 | 8.96 | 46 | 0.1 | 2.23 | 3.04 |
| C#Cc1cccc(Nc2ncnc3ccc(OCCCCNCCS(C)(=O)=O)cc23)c1 | 3.55 | 3.74 | 5.99 | 3.88 | 4.33 | 3.82 | 4.46 | 4.2 | 6.4 | 4.13 | 4.43 | 4.55 | 12.9 | 1.77 | 7.62 | 3.96 | 10 | -0.65 | 0.48 | 3.18 |
| Clc1ccc(CNc2nccc(-c3cnn4ncccc34)n2)cc1 | 0.72 | 0.33 | 3.99 | 3.3 | 1.91 | 0.59 | 0.73 | -0.21 | 1.83 | -4.66 | 0.84 | 3.31 | 9.78 | 0.41 | 1.49 | 1.65 | 4.48 | 1.73 | 1.01 | 2.51 |
| O=C(Nc1ccc(Oc2ccc3[nH]c(NC(=O)c4ccccc4)nc3c2)cc1)Nc1cc(C(F)(F)F)ccc1F | 2.72 | 1.68 | 3.96 | 2.66 | 4.13 | 1.78 | 2.24 | 2.87 | 2.98 | 0.79 | 4.55 | 1.15 | 3.05 | 0.18 | 0.16 | 1.2 | 2.83 | -0.03 | 1.95 | 2.8 |
| Fc1ccc(-c2ncn(C3CCNCC3)c2-c2ccnc(Oc3ccc4c(c3)OCO4)n2)cc1 | 3.03 | 3.72 | 3.6 | 2.63 | 3.07 | 6.26 | 4.11 | 2.72 | 3.99 | 3.86 | 4.45 | 1.79 | 3.25 | 0.76 | 6.01 | 3.69 | 5.73 | -0.69 | 0.53 | 6.35 |
| NC(=O)c1cc(-c2ccc(F)cc2)cc(-c2ccncc2)c1N | 0.89 | 3.79 | 4.51 | 1.44 | 2.58 | 3.22 | 5.96 | 2.78 | 2.57 | 2.54 | 2.48 | -0.64 | -1.26 | 0.38 | -1.89 | 1.65 | 2.63 | -0.61 | 0.29 | 3.47 |
